# Inconclusive results are not listed. Where a call stands in place of a potency, no number is given. A number with no mark means an inactive call. Calls of active or inactive are those of the source. The call rests on the fitted dose curve; in most records, active means well fitted curve in the direction sought with a large enough effect; inconclusive means small, poorly fitted or top-dose-only effect, or another doubt; inactive means no such curve, though single readings can be large; an effect the other way counts as inactive or inconclusive.
# Columns and labels:
# [1] = test system: Zika virus NS2B-NS3 protease; assay: Primary screen GU AMC qHTS for Zika virus inhibitors (AID 1347154); further: nearly all actives have a fitted effect of over 70% in size
# How it was run: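 Unlinked Zika NS2B hydrophilic domain/NS3 protease domain noncovalent complex (25 nM final) in 10 mM Tris-HCl pH 8.0, 0.01% Tween 20, with AMC peptide substrate. Fluorescence (ex 340, em 450 nm) change over 15 min, room temperature; percent inhibition fitted to 4-parameter Hill equation.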
# [2] = Counterscreen qHTS for small molecule stabilizers of the endoplasmic reticulum resident proteome: GLuc-NoTag assay (AID 1508627); further: series mostly up to about 76 µM
# How it was run: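 Secreted GLuc lacking the SERCaMP modification is measured in SH-SY5Y cells exposed to compound for 19 h and then to thapsigargin (100 nM, 4 h) to deplete ER calcium; hits retested at 11 concentrations, up to 76.6 uM.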
# [3] = Confirmatory qHTS for small molecule stabilizers of the endoplasmic reticulum resident proteome: Secreted ER Calcium Modulated Protein (SERCaMP) assay (AID 1508628); further: potency means the concentration at half of the fitted maximal effect; nearly all actives have a fitted effect of over 40% in size
# How it was run: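 Reporter secretion upon ER calcium depletion (100 nM thapsigargin, 4 h, 37C) is measured as medium luminescence with coelenterazine, after 16 h compound pretreatment of SH-SY5Y-GLuc-SERCaMP cells; primary at three concentrations up to 38.3 uM, follow-up at 11 (up to 76.6 uM).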
# [4] = Primary qHTS for small molecule stabilizers of the endoplasmic reticulum resident proteome: Secreted ER Calcium Modulated Protein (SERCaMP) assay (AID 1508630)
# How it was run: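 The SH-SY5Y reporter protocol was run at 3 concentrations up to 38.3 uM (primary) or 11 concentrations (follow-up): 16 h compound, 100 nM thapsigargin for 4 h, then extracellular luciferase luminescence.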
smiles,measurement,setting,value
CC(C)(O)C1O[C@H]2CC[C@@]3(C)[C@@](O)(CC[C@H]4Cc5c([nH]c6ccccc56)[C@@]43C)C2=CC1=O (some centres undefined),Potency,[1],inactive
same,Potency,[2],inactive
same,Potency,[3],39.8 µM (active)
same,Potency,[4],inactive

# — PubChem BioAssay (NCATS)
